This is an account of results in PubChem BioAssay (NCI).

The structures appear in SMILES notation. About 83,000 compounds went through this panel and 20% of them were active in at least one assay; those are over-represented in the sample as a whole.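 Compound tested at a single concentration for 48 hours in 96-well plates; a percent growth value below 10 was scored as active.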 Unmarked numbers belong to inactive results. Active and inactive are the calls of the source.

The subject of this experiment is BT-549 breast. Nature of the experiment: NCI-60 one-dose screen, 48 h (100 = growth as untreated, 0 = no growth, -100 = all killed). Conditions: 10 µM unless noted.
As to `O=C1[C@@H]2Cc3c([nH]c4ccccc34)[C@H](c3ccc(Br)cc3)N2C(=O)CN1C1CCN(Cc2c(Cl)cccc2Cl)CC1`, the growth is 110%. On to `O=C1/C(=C/C=C/c2ccco2)SC(=S)N1Cc1ccccc1`, for which the growth is 110%. The value for `O=C(COc1ccc(/C=C2\C(=O)Nc3ccc(Cl)cc32)cc1)Nc1ccc(Cl)cc1` was 70.2%; that for `N#C/C(=N\Nc1ccc(F)cc1)C(=O)Nc1cc(-c2ccccc2)nn1-c1ccccc1` was 7.63% (active). As for `Clc1ccc2c(N/N=C/c3c[nH]c4ccccc34)ccnc2c1`, the growth was -89.1% (active). As for `CN1CCN(Cc2ccc(NC(=O)c3cncc(C#Cc4cnc5ccc(NCCO)nn45)c3)cc2C(F)(F)F)CC1`, the figure is -32.2% (active). As for `C#CCOc1ccc(/C=N/Nc2nc(-c3ccc(OC)cc3)cs2)cc1`, the figure is 89.1%; as for `Cc1ccc(/C(N)=N/C(N)=N/c2nc3ccccc3s2)cc1`, 102%; as for `CC(=O)Nc1cc(N2CCOCC2)c2nc(NC(=O)c3[nH]c(C)c(Cl)c3Cl)sc2c1`, 74.1%. As for `CN(C)c1ccc(/C=N/Nc2nc(N/N=C/c3ccc(N(C)C)cc3)nc(N3CCCCC3)n2)cc1`, the figure is 111%. As to `N#Cc1c(-c2cccs2)cc(-c2cnccn2)nc1SCC(=O)N/N=C/c1ccc(Cl)cc1`, the growth was 107%. The value for `COc1ccc(OC)c(NC(=O)CCCCCCNC(=O)C(O)(O)C(F)(F)F)c1` was 76.8%; that for `C/C(=N/N)c1nnn(-c2ccc(Br)cc2)c1C` was 102%; that for `CC(C)NC(=O)c1cc(-c2ccc(NC(=O)Nc3ccc(F)c(C(F)(F)F)c3)cc2)nc2cccnc12` was 100%.
